{"source": "PubChem BioAssay (NCATS)", "note": "Results filed as inconclusive are left out. The source made the active and inactive calls. Calls follow the shape of the dose curve; as a rule, active = well fitted curve in the direction sought with a large enough effect; inconclusive = small, poorly fitted or top-dose-only effect, or effect the other way, or another doubt; inactive = no such curve, though single readings can be large or run the other way.", "data": [{"experiment": "HPAF-II 24hr Apoptosis Induction qHTS against the NCATS CANVASS Library (AID 1347356); also: 0% is about no effect", "details": "HPAF-II caspase-3/7 Caspase-Glo luminescence; series mostly up to 46.1 µM; caspase activation: at the top concentration", "source_text": "Natural products and their derivatives continue to be wellsprings of nascent therapeutic potential. However, many laboratories have limited resources for biological evaluation, leaving their previously isolated or synthesized compounds largely or completely untested. To address this issue, the Canvass library of natural products was assembled (https://tripod.nih.gov/canvass), in collaboration with academic and industry researchers, for quantitative high-throughput screening (qHTS) across a diverse set of cell-based and biochemical assays. The pure (>85% purity by liquid chromatography/mass spectrometry [LC/MS]) Canvass library of 346 natural products were submitted by 45 academic laboratories and companies around the world. We collected pure natural products to circumvent deconvolution and structure elucidation due to time and resource limitations. The library was formatted into 1536-well plates and evaluated in 50 qHTS (in an 11-pnt concentration series) bioassays with broad scope of disease-relevant mechanisms. The resulting data set from 50 different assays was then systematically analyzed to identify overall trends and specific natural products with interesting biological activities. Reported herein are the results of each individual qHTS and their corresponding assay protocol. The Caspase-Glo (R) (Promega) is a homogeneous, luminescent assay that measures caspase activity. The detection substrate contains tetrapeptide sequence DEVD in an \"add-mix-measure\" format. The reagent generates a luminescent signal produced by a thermostable luciferase. The luminescence is proportional to the amount of caspase activity in the assay reaction. National Center for Advancing Translational Sciences (NCATS), Rockville, MD National Institute of Health (NIH), Bethesda, Maryland\nCancer Cell Apoptosis Assay 1. In a 1536 well, white solid bottom tissue culture plates (Corning 7494), HPAF-II cancer cells in DMEM + 10% FBS + 1% P/S media were dispensed in each well at a final concentration of 500 cells / well (5uL volume) using the Multidrop Combi (Thermo Fisher Scientific) dispenser. 2. Compounds were pin transferred (~23nL volume) via Wako Pin-tool (Wako Automation, Richmond VA) equipped with a 1536 pin head. The assay plates were treated with compounds in a concentration series with a final concentration range of 0.17 nM to 103 uM. 3. Doxorubicin was used as a control in a 16pnt titration (1mM; 1:2 dilution; 16-points; n = 2; column 3, rows 1 - 32) and was pin transferred via Wako Pin-tool equipped with a 1536 pin head. The final concentration range of doxorubicin is 0.1nM - 4uM. 4. The assay plates were incubated for 24 hours at 37 degrees C/5% CO2/95% Rh. 5. 3uL Caspase-Glo 3/7 (R) (Promega) detection reagent was then added to the assay plates (columns 2 - 48, rows 1 - 32) and incubated at room temperature, covered from light, for 15 min. 6. Luminescence signal was acquired via the ViewLux plate reader (PerkinElmer) using a clear filter, 20 second exposure and 2x binning settings.", "values": [{"smiles": "C=CC(CCCCC)C1C(=O)NC(=O)C1C(=O)C1C2C(C)CC(C(=O)O)CC2CC1(O)C(=O)/C=C/C", "note": "(stereo not given)", "caspase activation": "-3.34% (inactive)"}, {"smiles": "COC(=O)c1cc2cc3c(c(O)c2c(=O)o1)OC1(CC3)CC2=C(O1)C(=O)c1c(O)c(OC)cc(OC)c1C2=O", "note": "(stereo not given)", "caspase activation": "-1.59% (inactive)"}, {"smiles": "C/C=C1/C2=CCCN3C(=O)O[C@H]([C@H]1O)[C@H]23", "caspase activation": "-4.1% (inactive)"}, {"smiles": "C/C=C(/C)c1c(Cl)c(OC)c(C)c2c1Oc1c(Cl)c(O)c(Cl)c(C)c1C(=O)O2", "caspase activation": "-2.16% (inactive)"}, {"smiles": "CCC(=O)N[C@@H](C[C@H](C)C(Cl)(Cl)Cl)C(=O)N1C(=O)C=C(OC)[C@@H]1CC(C)C", "caspase activation": "2.23% (inactive)"}, {"smiles": "COC(=O)[C@@]1(C)CCC[C@]2(C)c3cc(OC)ccc3CC[C@@H]12", "caspase activation": "3.3% (inactive)"}, {"smiles": "C/C(=C\\CC[C@@H](C)[C@H]1CC[C@]2(C)C3=CCC4C(C)(C)[C@@H](O)C[C@@H](O)[C@]4(C)C3[C@H](O)C[C@@]12C)CO", "note": "(stereo not given in full)", "caspase activation": "4.36% (inactive)"}, {"smiles": "C/C(=C\\[C@H](C)C(=O)C[C@H](O)CC1CC(=O)NC(=O)C1)[C@@H]1OC(=O)CCCC/C=C/[C@@H](O)C[C@@H]1C", "caspase activation": "4.37% (inactive)"}, {"smiles": "C[C@H](c1cnc(N)[nH]1)c1ccc(O)c2[nH]cc(-c3cnc(-c4c[nH]c5ccccc45)c(=O)[nH]3)c12", "caspase activation": "-0.97% (inactive)"}, {"smiles": "CO[C@H]1/C=C/CCCCC(=O)O[C@@H](/C(C)=C/[C@H](C)C(=O)C[C@H](O)CC2CC(=O)NC(=O)C2)[C@@H](C)C1", "caspase activation": "7.35% (inactive)"}, {"smiles": "CC(C)=CC[C@H]1C[C@@]2(CC=C(C)C)C(=O)[C@](CC=C(C)C)(C(=O)C(C(=O)c3ccccc3)=C2O)C1(C)C", "caspase activation": "-1.34% (inactive)"}, {"smiles": "COc1ccc([C@@H]2c3cc4c(cc3C(=O)C(C)C2C)OCO4)cc1OC", "note": "(stereo not given in full)", "caspase activation": "-1.08% (inactive)"}, {"smiles": "CN1CC[C@@]23c4ccccc4N[C@@H]1[C@@]21CCN(C)[C@@H]3Nc2ccccc21", "caspase activation": "3.64% (inactive)"}, {"smiles": "COc1cc2c(cc1OC)[C@@H](c1ccc3c(c1)OCO3)C(C)C(C)C2=O", "note": "(stereo not given in full)", "caspase activation": "-0.77% (inactive)"}, {"smiles": "C/C(=C\\[C@H](C)C(=O)CCCC1CC(=O)NC(=O)C1)[C@@H]1OC(=O)/C=C/CC/C=C/[C@H](O)[C@@H](O)[C@@H]1C", "caspase activation": "12.5% (inactive)"}, {"smiles": "CN1C(=O)C(=O)N2C(=C[C@]3(c4c[nH]c5ccccc45)c4ccccc4N[C@H]23)C1=O", "caspase activation": "2.89% (inactive)"}, {"smiles": "COc1cc(C2OCC3C(c4ccc(O)c(OC)c4)OCC23)ccc1O", "note": "(stereo not given)", "caspase activation": "1.94% [at 9.19 µM] (inactive)"}, {"smiles": "CO/C=C/C(=O)c1cc2cnc3c(N)cc(=NC(=O)C(C)C)c([nH]1)c23", "caspase activation": "24.4% (inactive)"}, {"smiles": "COc1ccc([C@@H]2c3cc4c(cc3C[C@H](C)C2C)OCO4)cc1OC", "note": "(stereo not given in full)", "caspase activation": "-2.2% (inactive)"}, {"smiles": "CC(C)[C@@H]1CC(=O)c2coc3c2[C@H]1C[C@@H](C)C3=O", "caspase activation": "1.85% (inactive)"}, {"smiles": "C/C=C(/CO)C(=O)O[C@@H]1[C@H](O)[C@@H](C(=O)OC)O[C@@H]2C[C@H]3OC(n4cnc5c(N)ncnc54)[C@H](OC)[C@H]3O[C@@]12O", "note": "(stereo not given in full)", "caspase activation": "1.94% (inactive)"}, {"smiles": "CC[C@H](O)CCCCC[C@@H]1NC(=O)[C@H]2CCCCN2C(=O)[C@H]([C@H](C)CC)NC(=O)[C@H](Cc2cn(OC)c3ccccc23)NC1=O", "caspase activation": "16% (inactive)"}, {"smiles": "COc1cc2c(c(O)c1O)C(=O)c1c(coc1C)C2=O", "caspase activation": "-7.18% (inactive)"}, {"smiles": "C[C@H]1C=C[C@H]2CCCC[C@@H]2[C@H]1C(=O)[C@H]1CC2=C(C(=O)O)CCN2C1=O", "caspase activation": "-0.121% (inactive)"}, {"smiles": "COC12OC1(C13OC1(OC)C(=O)c1cc4cc(C)oc(=O)c4c(O)c1C3O)C(O)c1c(cc3cc(C)oc(=O)c3c1O)C2=O", "note": "(stereo not given)", "caspase activation": "-2.38% (inactive)"}, {"smiles": "C[n+]1cc2cc(C(N)=O)[nH]c3c(=N)c(Cl)c(N)c1c23", "caspase activation": "-4.13% (inactive)"}, {"smiles": "O=C1OC(CCO)c2cccc(O)c21", "note": "(stereo not given)", "caspase activation": "-0.541% (inactive)"}, {"smiles": "COc1ccc2[nH]c3c(c2c1)CCN1C[C@H]2C[C@@H](OC(=O)c4cc(OC)c(OC)c(OC)c4)[C@H](OC)[C@@H](OC)[C@H]2C[C@H]31", "caspase activation": "-1.31% (inactive)"}, {"smiles": "C=C[C@]1(C)CC[C@@H]([C@H](C)C(=O)CC=C(C)C)O1", "caspase activation": "-0.691% (inactive)"}, {"smiles": "CC1=C(C)C(=O)OC(C(C)C2(O)CCC3C4C5OC5C5(O)CC=CC(=O)C5(C)C4CCC32C)C1", "note": "(stereo not given)", "caspase activation": "2.37% (inactive)"}, {"smiles": "COc1ccc([C@@H]2c3cc4c(cc3C(=O)[C@H](C)C2C)OCO4)cc1OC", "note": "(stereo not given in full)", "caspase activation": "2.73% (inactive)"}, {"smiles": "CC(C)=CCC/C(C)=C/Cc1cc([C@@H]2CC(=O)c3c(cc(O)c(CC=C(C)C)c3O)O2)ccc1O", "caspase activation": "1.27% (inactive)"}, {"smiles": "CCC(=O)CCCCC[C@@H]1NC(=O)[C@H]2CCCCN2C(=O)[C@H](C(C)C)NC(=O)[C@H](Cc2cn(OC)c3ccccc23)NC1=O", "caspase activation": "25.2% (inactive)"}, {"smiles": "CCC(=O)N[C@@H](C[C@H](C)C(Cl)(Cl)Cl)C(=O)N1C(=O)C=C(OC)[C@@H]1C[C@H](C)CCl", "caspase activation": "20% (inactive)"}, {"smiles": "C=CC(CCCCC)C1C(=O)NC(=O)C1C(=O)C1C(/C=C/C)C=CC2CC(C(=O)O)CC(C)C21", "note": "(stereo not given)", "caspase activation": "2.16% (inactive)"}, {"smiles": "COC1C(C)OC(OCC23C[C@@H]4[C@H](C)CC[C@H]4C4(C=O)CC2C=C(C(C)C)C34C(=O)O)[C@@H](O)[C@H]1O", "note": "(stereo not given in full)", "caspase activation": "-2.12% (inactive)"}, {"smiles": "C/C(=C\\[C@@H](C)CC/C=C/CC/C=C/C(=O)O)[C@H](O)[C@H](C)C(=O)CCCC1CC(=O)NC(=O)C1", "caspase activation": "-3.44% (inactive)"}, {"smiles": "O=Cc1ccc2n1C[C@]1(C[C@H](O)[C@@H](CO)O1)OC2", "caspase activation": "2.23% (inactive)"}, {"smiles": "C=C[C@](Cl)(CBr)CCC=C(C)C", "caspase activation": "-1.26% (inactive)"}, {"smiles": "COc1cc2c(cc1OC)[C@@H](c1ccc3c(c1)OCO3)C(C)[C@@H](C)C2=O", "note": "(stereo not given in full)", "caspase activation": "2.78% (inactive)"}]}]}
